Sampled rows, rich in hits. Any-hit rate of the full collection: about 14%.
LmPK inhibitor: blocks Leishmania mexicana pyruvate kinase activity; purified LmPK, Kinase-Glo ATP luminescence, 1 h; Potency, µM (titrated, usually from 57.5 µM), without a hit: top-dose activity change, negative = inhibition, most hits filed as inhibitors; 290,000 tested, 0.37% active; Q27686; note: potency is the fitted concentration of half-maximal effect; % is set by controls: 0 for no effect and ±100 for the full control effect
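qHTS format; LmPK 0.1 nM; substrates PEP 0.5 mM and ADP 0.1 mM. One-hour room-temperature incubation, then coupled luciferase luminescence; 0.5 nM enzyme wells mark activation.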
Shiga inhibitor: inhibitors of Shiga toxin in Vero cells | Vero cells, Shiga toxin protein synthesis inhibition reporter | inhibition, % at 38.7 µM | 290,000 tested, 9.2% active; in the data active = inhibition mostly above about 28%, no sharp cut-off; inactive = mostly below about 43%; note: 0% is about no effect
FBPA Giardia inh: blocks Giardia fructose-bisphosphate aldolase activity; A8B2U2; purified Giardia FBPA; Potency, µM (doses to about 59.6 µM), for inactives: at the highest dose activity, negative = inhibition, hits mostly inhibitors; 290,000 tested, 0.71% active; AID 2451; note: potency is the fitted concentration of half-maximal effect; % is set by controls: 0 for no effect and ±100 for the full control effect; nearly all actives have a fitted effect of over 55% in size
Target sequence (A8B2U2 whole entry, looked up): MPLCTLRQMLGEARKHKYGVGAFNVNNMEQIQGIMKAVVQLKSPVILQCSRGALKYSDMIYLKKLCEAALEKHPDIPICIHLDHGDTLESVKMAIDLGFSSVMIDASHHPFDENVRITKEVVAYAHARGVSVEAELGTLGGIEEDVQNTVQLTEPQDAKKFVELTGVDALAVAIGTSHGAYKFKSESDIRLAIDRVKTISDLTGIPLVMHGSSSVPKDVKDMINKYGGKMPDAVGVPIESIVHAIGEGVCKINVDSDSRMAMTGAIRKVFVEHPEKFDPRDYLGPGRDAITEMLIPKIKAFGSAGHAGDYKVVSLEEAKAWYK
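Giardia FBPA (40 nM reagent) was preincubated 10 min at RT with compound (up to 57.5 uM final), then substrate plus GAPDH/TPI/NAD/arsenate coupling system with diaphorase/resazurin was added; resorufin fluorescence (525/598 nm) was read after 20 min.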
CHX counter: counter-screen for Shiga toxin inhibitors: cycloheximide protein synthesis inhibition; max response, %; cell reporter, cycloheximide protein synthesis inhibition counterscreen; 300,000 tested, 12% active; in the data active = max response mostly above about 13%, no sharp cut-off; inactive = mostly below about 14%; note: read at 38.3 µM for the half of the compounds with a filed dose; 0% is about no effect
NS1 inh: inhibitors of influenza NS1 protein function; Potency, µM (top dose mostly 46.1 µM), without a hit: at the top dose activity, positive = more growth; 270,000 tested, 0.4% active; calls by dose curve; note: potency is the fitted concentration of half-maximal effect; actives are rising curves; nearly all actives have a fitted effect of over 50% in size
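S. cerevisiae expressing influenza A NS1, grown in glucose, washed, then diluted 1:100 into pH 6.0 -URA galactose medium with 23 nl compound. Growth recovery read as OD600; NS1-free strain serves as control.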
An asterisk follows results filed as active; ? = inconclusive; nt = no result shown; [ ] = remark or other dose. Unless noted, calls come from the whole dose curve; as a rule, active = well fitted curve in the direction sought with a large enough effect; inconclusive = small, poorly fitted or top-dose-only effect, or another doubt; inactive = no such curve, though single readings can be large; an effect the other way counts as inactive or inconclusive.

SMILES	LmPK inhibitor	Shiga inhibitor	FBPA Giardia inh	CHX counter	NS1 inh
CCOC(=O)CNC(=O)O[C@@H]1Cc2cc(OC)ccc2O[C@H]1c1cccc(OC)c1	nt	nt	2%	nt	nt
CC12CCC=CC1C(c1ccc(C(F)(F)F)cc1)N(Cc1ccccc1)C2=O (stereo not drawn)	nt	-14	9%	0	nt
Cc1cccc(NC(=O)c2c(O)c3ccccc3[nH]c2=O)c1	0%	38*	10%	33*	5%
COc1cc2nc(CN(C)Cc3ccc(OC)c(OC)c3OC)[nH]c(=O)c2cc1OC	2%	37*	-8%	11*	-1%
Cc1ccc(NC(=O)CCc2nnc3ccc(NCc4ccco4)nn23)cc1	3%	18	-7%	35*	6%
COC(=O)C(C(=O)OC)C(CC(=O)c1ccc(C)cc1)c1cc(OC)c(OC)c(OC)c1 (stereo not drawn)	3%	2	1%	-3	-14%
Cc1nn(-c2ccccc2)c(N)c1N=Nc1ccccc1	-2%	77*	4%	74*	-32%
CCOC(=O)c1cccc(NC(=O)Nc2ccc(OCC)cc2)c1	1%	108*	0%	39*	nt
COC(=O)c1cc(S(=O)(=O)NCC2CCN(CCc3cccs3)CC2)cn1C	-2%	-5	nt	-5	21%
CCOC(=O)CSc1nc2ccsc2c(=O)[nH]1	6%	-2	-15%	0	2%
O=C(Nc1nnc(Cc2ccccc2)s1)c1ccco1	0%	62	-1%	18	-53%
O=C(N/N=C/c1ccc[nH]1)c1ccccc1OCc1ccccc1Cl	3%	11	-12%	15*	nt
O=C(N[C@@H](c1ccccc1)[C@@H]1C[C@H]1C(=O)NCc1ccccc1)OCc1ccccc1	nt	nt	8%	nt	nt
O=C(Nc1nccs1)c1ccc(-c2ccc(F)c(Cl)c2)o1	0%	102*	nt	45*	-2%
C=CCNC(=O)c1ccc(C(=O)c2ccccc2)cc1	0%	110*	2%	24*	-62%
COc1cc(/C=C(\NC(=O)c2ccccc2)C(=O)NC(C(=O)O)c2ccccc2)cc(OC)c1OC (stereo not drawn)	3%	1	-14%	2	13%
Cc1ccccc1N(CC(=O)NCC1CCCO1)C(=O)CNS(=O)(=O)c1ccc(F)cc1 (stereo not drawn)	-3%	-19	1%	0	-2%
O=C(NO)c1ccccc1O	-2%	14	-9%	-3	6%
Cc1c(C(=O)/C=C/N(C)C)nnn1-c1ccc(Cl)c(Cl)c1	0%	44	5%	15	-5%
Fc1ccc(C2=CC(c3ccco3)n3ncnc3N2)cc1 (stereo not drawn)	1%	-6	-16%	-2	-3%
Cc1ccccc1C(=O)c1cccn1CC(=O)NCc1ccc2c(c1)OCO2	-1%	51	7%	23*	-62%
Cc1cc(C)cc(N2CC(O)=C(c3nc4ccccc4c(=O)[nH]3)C2=N)c1	-3%	-3	-14%	1	-41%
O=C(NCc1cccnc1)c1cc(-c2ccccc2)on1	-10%	153	-4%	40*	-3%
CCNc1ncc2nc(-c3cccs3)c(=O)n(-c3ccc(OC)cc3)c2n1	nt	nt	-2%	nt	nt
COc1cccc(C=Nc2cccc3c(=O)[nH][nH]c(=O)c23)c1O	?	60*	1%	24*	nt
SMILES	LmPK inhibitor	Shiga inhibitor	FBPA Giardia inh	CHX counter	NS1 inh
[O-]/[N+](=C\c1ccc(F)cc1)c1ccccc1	?	6	-24%	18*	-17%
CC(C)CNC(=O)COC(=O)c1cc(Cl)cc(Cl)c1N	3%	7	3%	-3	-14%
O=C1CC(c2ccccc2)Cc2nc(N3CCc4ccccc43)ncc21 (stereo not drawn)	nt	nt	nt	nt	13%
CCCCC(=O)Nc1ccc2oc(-c3cccnc3)nc2c1	2%	60*	-10%	31*	-17%
NC(Cc1ccccc1)C(O)c1ccco1 (stereo not drawn)	nt	21	0%	4	nt
O=C(Nc1ccc(Cl)cc1)OCc1cn(-c2ccccc2)nn1	-5%	30	-1%	30*	nt
C=Cn1cc[n+](CC(=O)c2ccc(OC)cc2)c1	-9%	-8	-1%	-2	9%
O=C(NC(=S)Nc1ccc(N2CCOCC2)c(Cl)c1)c1cccs1	0%	60*	-15%	30*	6%
O=C(c1cnccn1)N1CCc2ccccc21	5%	8	-14%	13	1%
CN1C(=O)C(=Cc2c(OCc3cnc(Cl)s3)ccc3ccccc23)C(=O)N(C)C1=O	2%	83*	?	53*	7%
Cc1cc(/C=C(\C#N)c2nc3ccccc3[nH]2)c(C)n1C	-6%	67*	-3%	23*	17%
O=C(CCN1CCOCC1)c1ccc2c(c1)OCCO2	0%	14	-17%	1	-31%
COCCN=c1scc(-c2ccco2)n1/N=C/c1ccc(O)c(O)c1O	-1%	54	18µM*	11	3%
Cc1ccc(NC(=O)c2nc(S(=O)(=O)Cc3ccccc3C)ncc2Cl)cc1C	12%	39*	-6%	37*	-6%
CN1CCN(c2ccc(CNS(=O)(=O)c3ccsc3)cc2)CC1	1%	18	1%	-2	5%
COc1ccc(/C=N/NC(=O)c2ccc(CN3C(=O)c4cccc5cccc3c45)cc2)cc1O	15%	24	?	7	nt
Nc1c2c(nn1-c1ccccc1)CCC2	-4%	20	1%	1	8%
CC(=O)c1ccc(OCc2cc(=O)n3ccsc3n2)cc1	-4%	63*	-23%	38*	26%
COc1cccc(C(C)NC(=O)Nc2cc(Cl)ccc2OC)c1 (stereo not drawn)	1%	-9	-5%	2	3%
O=C(COC(=O)c1ccccc1Cl)Nc1nccs1	-3%	18	0%	11*	15%
CNc1ncnc2ccc(-c3ccc4c(c3)OCO4)cc12	nt	nt	-7%	nt	nt
Cc1ccc(CNc2nc3ccccc3n2C)o1	-11%	51*	2%	54*	8%
CSCCC(NC(=O)c1ccccc1Cl)C(=O)N1CCN(C(c2ccccc2)c2ccccc2)CC1 (stereo not drawn)	2%	-8	-12%	11	-1%
COC(=O)c1ccc(NC(=O)c2nc(S(=O)(=O)Cc3cccc(C)c3)ncc2Cl)cc1	-2%	25	-5%	13	-29%
Clc1ccc(-c2nc3ccccc3[nH]2)cn1	25µM*	31	?	23*	-34%
SMILES	LmPK inhibitor	Shiga inhibitor	FBPA Giardia inh	CHX counter	NS1 inh
O=[N+]([O-])c1cc(Cl)c2cccnc2c1O	1%	-21	-19%	1	-74%
CCc1ccc2nc3nc(C)cc(C)c3c(N)c2c1	0%	91*	6%	20*	1%
Nc1nonc1-c1noc(CCCCCN2C(=O)c3ccccc3C2=O)n1	1%	148*	9%	75*	-3%
CCCCC(=O)NCc1ccc2c(c1)cc(C)n2C	-3%	52*	-11%	14	?
CC(=O)c1ccc(NC(=S)NC(=O)/C=C/c2ccc(F)cc2)cc1	-4%	26	16%	20*	7%
CC(=O)OC[C@H]1O[C@@H](O/N=C(\C)CCN2CCc3nc(-c4ccccc4)c(-c4ccccc4)cc3C2)[C@H](OC(C)=O)[C@@H](OC(C)=O)[C@H]1OC(C)=O	nt	nt	0%[12.9 µM]	nt	nt
COc1ccccc1N(CC(=O)Nc1cccc(C(F)(F)F)c1)S(C)(=O)=O	6%	-1	-6%	-2	2%
